Consider 9 compounds from PubChem BioAssay (Tox21).

Records with an inconclusive call do not appear. Active and inactive are the calls of the source. Unless noted, calls follow the shape of the dose curve; as a rule, active = well fitted curve in the direction sought with a large enough effect in the repeat runs; inconclusive = weak or mixed curves; inactive = no such curve, though single readings can be large; an effect the other way counts as inactive or inconclusive.

A short description of test [1]: qHTS assay to identify small molecule agonists of the vitamin D receptor (VDR) signaling pathway - cell viability counter screen (AID 743224). Also: nearly all actives have a fitted effect of over 50% in size. Also: potency is read from the fitted curve at half-maximal effect. A digest of the protocol: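 Cells: VDR-bla, 2,000/well, settled 4 h. Treatment: compounds in DMSO, 16 h, 37C/5% CO2. Readout: CellTiter-Glo luminescence after 30 min RT.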
In general terms: qHTS replaces the single test concentration by a dilution series.

Test [2] can be described thus: qHTS assay to identify small molecule antagonists of the vitamin D receptor (VDR) signaling pathway - cell viability counter screen (AID 743225). Also: nearly all actives have a fitted effect of over 50% in size. Also: potency is read from the fitted curve at half-maximal effect. The method in brief:
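VDR-bla HEK 293T cells, 4 h pre-incubation at 37C, then compound plus 1-alpha,25-dihydroxyvitamin D3 (3 nM final) for 16 h. After the beta-lactamase FRET read, CellTiter-Glo was added to the same wells; luminescence after 30 min at room temperature.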

A short description of test [3]: qHTS assay to identify small molecule agonists of the NFkB signaling pathway - cell viability counter screen (AID 1159515; calls by dose curve; also: nearly all actives have a fitted effect of over 55% in size; also: potency is read from the fitted curve at half-maximal effect). A digest of the protocol: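 Cells are seeded (2,000 NFkB-bla ME-180 per well), rested overnight, and dosed with DMSO-dissolved compounds for 5 hr at 37 C. Viability is then read by CellTiter-Glo luminescence after 30 min at room temperature.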

Test [4] is described as follows: qHTS assay to identify small molecule agonists of the endoplasmic reticulum stress response signaling pathway - cell viability counter screen (AID 1159517; calls by dose curve; also: nearly all actives have a fitted effect of over 50% in size; also: potency is read from the fitted curve at half-maximal effect). The method in brief:
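In parallel with the ESRE reporter read, cytotoxicity was scored by CellTiter-Glo luminescence (30 min, room temperature) on HeLa ESRE-bla cells dosed for 5 hr.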

Test [5] has as its target Nuclear receptor ROR-gamma (Homo sapiens) (UniProt P51449). In words: qHTS assay to identify small molecule antagonists of the retinoid-related orphan receptor gamma (ROR-gamma) signaling pathway (AID 1159521; also: nearly all actives have a fitted effect of over 50% in size; also: potency is read from the fitted curve at half-maximal effect). The method in brief: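 Tet-on RORγ CHO cells carrying a ROR response element–luciferase reporter were pretreated with compounds for 2 h, then induced with 1 uM (final) doxycycline hyclate for 16 h at 37 C. Antagonism was read as decreased ONE-Glo luminescence.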

Test [6] in a line: qHTS assay to identify small molecule agonists of the AP-1 signaling pathway - cell viability counter screen (AID 1159525; calls by dose curve; also: nearly all actives have a fitted effect of over 55% in size; also: potency is read from the fitted curve at half-maximal effect). A digest of the protocol: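 Same-well cytotoxicity counter screen of the Tox21 10K library in ME-180 cells. The readout is ATP-dependent luminescence after 5 h compound treatment. Data are normalised to DMSO and tetra n-octyl ammonium bromide controls.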

A short description of test [7]: qHTS assay to identify small molecule antagonists of the retinoid acid receptor (RAR) signaling pathway - cell viability counter screen (AID 1159551). Also: nearly all actives have a fitted effect of over 35% in size. Also: potency is read from the fitted curve at half-maximal effect. A digest of the protocol:
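Cells (C3RL4) are plated, incubated overnight, dosed with compound in DMSO, then given retinol at 1 uM final. After 6 h at 37 C, CellTiter-Glo is added and luminescence read following 30 min at room temperature.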

A short description of test [8]: qHTS assay to identify small molecule antagonists of the retinoic acid receptor (RAR) signaling pathway (AID 1159552; also: nearly all actives have a fitted effect of over 50% in size). The method in brief: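 RARE-luc C3RL4 cells; cpds + 1 uM (final) retinol, 6 hr, 37 C/5% CO2; luciferase reagent, 30 min RT, luminescence readout. Inhibitors of retinol-driven signal scored.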
The nature of test [9]: qHTS assay to identify small molecule agonists of the retinoic acid receptor (RAR) signaling pathway (AID 1159553). Also: potency is read from the fitted curve at half-maximal effect. A digest of the protocol:
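Seed C3RL4 reporter cells at 1,000 per well and incubate overnight at 37 C. Add compounds in DMSO, incubate 6 hr. Add luciferase reagent, wait 30 min at room temperature, read luminescence.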

The nature of test [10]: qHTS assay to identify small molecule agonists of the RXR signaling pathway - cell viability counter screen (AID 1159529). Also: nearly all actives have a fitted effect of over 50% in size. Also: potency is read from the fitted curve at half-maximal effect. The method in brief: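 RXR-alpha-UAS-bla HEK 293T cells in medium with 2% charcoal-stripped FBS were preincubated 5 hr, then exposed to compounds for 16 hr at 37 C. Viability was read as CellTiter-Glo luminescence after 30 min at room temperature.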
Test [11] is described as follows: qHTS assay to identify small molecule antagonists of the retinoid-related orphan receptor gamma (ROR-gamma) signaling pathway - cell viability counter screen (AID 1159520). Also: nearly all actives have a fitted effect of over 50% in size. The method in brief:
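Tet-on ROR gamma CHO cells were given compounds for 2 hr, then doxycycline hyclate at 1 uM final, and incubated 16 hr at 37 C. Viability was measured as ATP content by CellTiter-Glo luminescence.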

The nature of test [12]: qHTS assay to identify small molecule agonists of the AP-1 signaling pathway (AID 1159526; calls by dose curve; also: potency is read from the fitted curve at half-maximal effect).
Test [13] addresses Retinoic acid receptor RXR-alpha (Homo sapiens) (UniProt P19793). In words: qHTS assay to identify small molecule agonists of the RXR signaling pathway (AID 1159527; calls by dose curve; also: nearly all actives have a fitted effect of over 35% in size). A digest of the protocol: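 GeneBLAzer RXR-alpha-UAS-bla HEK 293T cells in medium with 2% charcoal-stripped FBS, pre-incubated 5 hr at 37 C, then exposed to compounds 16 hr. Beta-lactamase reporter read by FRET substrate, 2 hr room temperature, 460/530 nm emission.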

Sequence of Retinoic acid receptor RXR-alpha (Homo sapiens) (P19793 whole entry, looked up): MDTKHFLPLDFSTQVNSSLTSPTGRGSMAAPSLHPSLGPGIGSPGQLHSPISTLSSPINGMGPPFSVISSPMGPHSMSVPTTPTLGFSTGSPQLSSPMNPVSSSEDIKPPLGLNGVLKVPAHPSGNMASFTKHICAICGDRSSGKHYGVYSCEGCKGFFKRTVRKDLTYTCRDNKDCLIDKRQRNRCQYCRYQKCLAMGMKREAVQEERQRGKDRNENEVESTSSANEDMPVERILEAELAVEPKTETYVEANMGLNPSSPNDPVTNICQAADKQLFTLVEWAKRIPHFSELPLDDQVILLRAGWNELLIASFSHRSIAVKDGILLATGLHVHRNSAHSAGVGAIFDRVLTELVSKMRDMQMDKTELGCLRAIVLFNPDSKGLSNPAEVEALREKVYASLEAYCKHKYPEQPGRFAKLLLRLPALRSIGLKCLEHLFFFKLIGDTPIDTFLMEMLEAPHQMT

Regarding `CCCCCOc1ccccc1/C(=C\SC)n1ccnc1`, the Potency result in test [1], in [2], in [3], in test [4], in test [6] and in [7] was “inactive” throughout. Moreover, the Potency entry in [8] was “inactive”. Also, the Potency in test [5] was 13.3 µM (active); in [9] it was 33.5 µM (active).
Consider `Oc1cccc(-c2c3nc(c(-c4cccc(O)c4)c4ccc([nH]4)c(-c4cccc(O)c4)c4nc(c(-c5cccc(O)c5)c5ccc2[nH]5)CC4)C=C3)c1`, for which the Potency in test [1] is 26.6 µM (active); in [10], 23.9 µM (active). The Potency result in test [3] and in [4] was “inactive” in each case.
For the compound `Nc1ccc(N)c2ccccc12`, the Potency in test [1] was 19.5 µM (active); in [2] it was 43.6 µM (active); in [3] it was 11 µM (active); in [4], 0.775 µM (active); in test [6], 54.9 µM (active); in test [10], 21.8 µM (active). In addition, the Potency in test [7] is 68.5 µM (active).
With `Cc1cc(=O)oc2cc(N(C)C)ccc12`, the Potency entry in test [1], in test [2], in [3], in test [11], in test [5] and in test [6] was “inactive” throughout. In addition, the Potency result in test [10], in test [7], in [8] and in test [9] was “inactive” in each case.
Take `O=C1CCCc2c1cc1ccc3cccc4ccc2c1c34`: the Potency entry in [1], in test [2], in test [3], in test [4], in test [6] and in test [10] was “inactive” each time. The Potency entry in test [7] and in test [8] was “inactive” each time. The Potency in [12] is 22.2 µM (active).
As for `CCCCCCCCCOC(=O)c1ccc(O)cc1`, the Potency was 17.1 µM (active) in [1]; 24.2 µM (active) in test [2]; 54.2 µM (active) in test [3]; 54.2 µM (active) in [4]; 38.3 µM (active) in test [6]; 24.2 µM (active) in test [10]. Also, the Potency result in [8] and in test [9] was “inactive” in each case.
For the compound `Clc1ccc(C(Cn2ccnc2)OCc2ccc(Sc3ccccc3)cc2)c(Cl)c1` (stereo unspecified), the Potency in [1] is 33.5 µM (active). The Potency result in [3], in test [11], in test [5], in [6], in test [13] and in [10] was “inactive” in each case. The Potency result in test [7], in test [8] and in test [9] was “inactive” throughout.
Take `Oc1c(Cl)cc(Cl)c2cccnc12`: the Potency in [3] is 0.477 µM (active); in test [5] it was 11.9 µM (active); in test [10], 0.952 µM (active). For the same compound, the Potency result in test [4], in [7] and in test [8] was “inactive” each time.
For `Cc1cc2c(cc1C(F)(F)F)N(C(=O)Nc1ccc(Oc3cccnc3C)nc1)CC2`, in [1], the Potency was 31.4 µM (active). Moreover, the Potency entry in test [2], in test [3], in [4], in test [10], in test [7] and in test [8] was “inactive” each time. In addition, the Potency result in [9] is “inactive”.
